The values below come from PubChem BioAssay (NCATS).

Each structure is given as a SMILES string. Values joined by “and” are separate entries in the source; they are usually repeats but may differ in a detail not shown here. Equal entries are not always repeated. A number with no mark means an inactive call. Inconclusive results are not listed. Active and inactive are the calls of the source.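 How the source made its calls, unless noted: active means compounds whose dose series gives a full or clear partial fitted curve of increased nuclear translocation; inconclusive means weak partial curve or effect only at the top dose; inactive means no dose-dependent translocation response.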

System in one assay: not listed separately
The assay is described as follows: Stat Signaling Pathway (AID 446; active means well fitted curve in either direction with a large enough effect, not every such curve was filed as active;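 further: ME-180 cervical cancer cells given 40 pM IL-6 alongside compound; SIE-controlled beta-lactamase reporter measured as 460/530 nm FRET emission ratio; on the % scale 0 is the no-effect control and ±100 the full control effect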). As to conditions: ME-180 SIE beta-lactamase reporter, IL-6 stimulated, 5 h; at 38 µM (top of the series) unless noted. Put shortly:
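Screening format detects activators and inhibitors alike: ME-180 SIE-bla cells stimulated at 40 pM IL-6 for 5 hrs with compound, then dual-emission beta-lactamase read at 405 nm excitation.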
As for `COc1ccc(NC(=O)c2ccc(-c3ccc(-c4noc(C)n4)cc3C)cc2)cc1N1CCN(C)CC1`, the activity, negative = inhibition was -18.9%.
Regarding `O=c1cc(-c2ccccc2)[nH]c2nc(Cl)ccc12`, the activity, negative = inhibition is -25.2%.
Take `CCCCCCN(CCCCCC)C(=O)Cc1c(-c2ccc(F)cc2)[nH]c2ccccc12`: the activity, negative = inhibition was 6.88%.
The same measure, in the same setting: the figure for `O=C(O)c1ccccc1Nc1ccccc1` is -15.6%; for `CC[N+](CC)(CC)CC(=O)Nc1c(C)cccc1C` it is -19.8%; for `N#Cc1cc2nc(O)c(O)nc2cc1[N+](=O)[O-]` it is -26.5%.
`Nn1nnc2ccccc21`: the activity, negative = inhibition was 9.14%.
Still for that read-out and setting: the figure for `O=C1Cc2c([nH]c3ccc(Br)cc23)-c2ccccc2N1` is -29.2% (active).
Same read-out and setting: with `O=C(O)/C(=C/c1c(C(=O)O)[nH]c2cc(Cl)cc(Cl)c12)c1ccccc1` the figure was 10.5%; with `N#CC(C#N)=C(N)/C(C#N)=C/c1ccc(O)cc1`, 5.06%.
On the same count and under the same terms, the figure for `O=C(O)Cc1ccc(O)c(O)c1` is 18.6%; for `O=c1[nH]c(=S)[nH]c(-c2ccccc2)c1Cc1c(O)ccc2ccccc12` it is -12.5% [at 7.69 µM].
For the molecule `CC(N)=O`, the activity, negative = inhibition is 13.9%.
On the same count and under the same terms, the figure for `CCSC(=N)N` is 9.06%.
Take `CCN(CC)CCOC(=O)c1cc(Cl)c(N)cc1OC`: the activity, negative = inhibition was -0.802%.
The same measure, in the same setting: the figure for `O=c1[nH]c2ccccc2c2ccccc12` is -7.28%.
Still for that read-out and setting: with `NS(=O)(=O)c1cccc2c1c([N+](=O)[O-])cc1nc(O)c(O)nc12` the figure was -3.69%; with `NOCC(=O)O`, 4.25%; with `Cn1ccnc1`, 8.3%.
With `Cn1c(=O)c2[nH]c(-c3ccc(S(=O)(=O)O)cc3)nc2n(C)c1=O`, the activity, negative = inhibition was 18%.
In the case of `C#CCn1c(=O)c2c(ncn2C)n(C)c1=O`, the activity, negative = inhibition was 16.8%.
On the same count and under the same terms, the figure for `N=C(N)c1ccc(OCCCCCOc2ccc(C(=N)N)cc2)cc1` (tested in a mixture with another compound) is -3.59%; for `CC(=O)N[C@@H](Cc1c[nH]c2ccccc12)C(=O)OCc1cc(C(F)(F)F)cc(C(F)(F)F)c1` it is 1.93%.
The same measure, in the same setting: with `C[C@H](O)C(=O)C1=Nc2c(nc(N)[nH]c2=O)NC1` the figure was -2.31%; with `O=C(N[C@@H](Cc1ccccc1)C(=O)CCl)OCc1ccccc1`, -59.3% (active); with `COc1ccc(-c2ccc(N)[n+](CCCC(=O)O)n2)cc1`, 5.04% [at 17.2 µM].
For `c1ccc(CN2CCC3(CCCc4ccccc43)CC2)cc1`, the activity, negative = inhibition is -10.2%.
Same read-out and setting: the figure for `CC(C)(CO)Cc1cc(C(C)(C)C)c(O)c(C(C)(C)C)c1` is -24.1%; for `CNC(=O)c1cc2c(cn1)[nH]c1ccccc12` it is 31.1%.
On the same count and under the same terms, with `NCCCCN=C(N)N` the figure was -20.8%; with `C[N+](C)(C)CC=O`, 17.9%; with `Nc1nc2[nH]c(=O)cnc2c(=O)[nH]1`, 29.5%.
For `Oc1ccc(Cn2cc[nH]c2=S)cc1`, the activity, negative = inhibition was 25%.

Another assay deals with Glucocorticoid receptor (Homo sapiens) (UniProt P04150). The assay can be described thus: GR-GFP Redistribution (AID 450). Further: potency means the concentration at half of the fitted maximal effect. The conditions noted are these: U2OS GR-GFP nuclear translocation, laser cytometry, 2 h.
Glucocorticoid receptor (Homo sapiens), sequence (P04150 whole entry, looked up): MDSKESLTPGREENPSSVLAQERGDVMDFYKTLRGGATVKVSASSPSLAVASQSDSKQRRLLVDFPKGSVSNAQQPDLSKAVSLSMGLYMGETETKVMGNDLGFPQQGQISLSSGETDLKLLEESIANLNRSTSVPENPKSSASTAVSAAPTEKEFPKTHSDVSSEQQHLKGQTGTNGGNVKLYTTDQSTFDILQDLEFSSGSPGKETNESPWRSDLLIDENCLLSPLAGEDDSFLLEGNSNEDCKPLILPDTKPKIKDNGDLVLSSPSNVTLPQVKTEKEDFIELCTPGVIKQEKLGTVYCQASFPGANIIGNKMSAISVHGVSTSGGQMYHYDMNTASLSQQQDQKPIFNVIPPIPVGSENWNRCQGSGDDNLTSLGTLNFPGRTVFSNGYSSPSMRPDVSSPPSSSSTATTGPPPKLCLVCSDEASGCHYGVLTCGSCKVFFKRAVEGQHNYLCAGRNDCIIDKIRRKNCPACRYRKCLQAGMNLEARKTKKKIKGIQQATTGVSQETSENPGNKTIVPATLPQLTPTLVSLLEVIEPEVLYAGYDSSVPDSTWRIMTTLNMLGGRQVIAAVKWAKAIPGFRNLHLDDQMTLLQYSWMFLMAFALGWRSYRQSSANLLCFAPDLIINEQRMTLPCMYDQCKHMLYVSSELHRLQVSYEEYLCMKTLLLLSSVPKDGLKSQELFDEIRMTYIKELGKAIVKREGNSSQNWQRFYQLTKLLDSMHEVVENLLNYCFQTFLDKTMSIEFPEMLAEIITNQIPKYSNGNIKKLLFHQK
As to `COc1ccc(NC(=O)c2ccc(-c3ccc(-c4noc(C)n4)cc3C)cc2)cc1N1CCN(C)CC1`, the Potency was over 46 µM.
On to `O=c1cc(-c2ccccc2)[nH]c2nc(Cl)ccc12`, for which the Potency was over 46 µM.
Same read-out and setting: with `CCCCCCN(CCCCCC)C(=O)Cc1c(-c2ccc(F)cc2)[nH]c2ccccc12` the figure was over 46 µM; with `O=C(O)c1ccccc1Nc1ccccc1`, over 46 µM; with `CC[N+](CC)(CC)CC(=O)Nc1c(C)cccc1C`, over 46 µM.
Still for that read-out and setting: with `N#Cc1cc2nc(O)c(O)nc2cc1[N+](=O)[O-]` the figure was over 46 µM; with `Nn1nnc2ccccc21`, over 46 µM; with `O=C1Cc2c([nH]c3ccc(Br)cc23)-c2ccccc2N1`, over 46 µM.
As for `O=C(O)/C(=C/c1c(C(=O)O)[nH]c2cc(Cl)cc(Cl)c12)c1ccccc1`, the Potency is over 46 µM.
On the same count and under the same terms, with `N#CC(C#N)=C(N)/C(C#N)=C/c1ccc(O)cc1` the figure was over 46 µM; with `O=C(O)Cc1ccc(O)c(O)c1`, over 46 µM; with `O=c1[nH]c(=S)[nH]c(-c2ccccc2)c1Cc1c(O)ccc2ccccc12`, over 46 µM.
On the same count and under the same terms, with `CC(N)=O` the figure was over 46 µM.
Regarding `CCSC(=N)N`, the Potency is over 46 µM.
Same read-out and setting: the figure for `CCN(CC)CCOC(=O)c1cc(Cl)c(N)cc1OC` is over 46 µM; for `O=c1[nH]c2ccccc2c2ccccc12` it is over 46 µM; for `NS(=O)(=O)c1cccc2c1c([N+](=O)[O-])cc1nc(O)c(O)nc12` it is over 46 µM.
Still for that read-out and setting: with `NOCC(=O)O` the figure was over 46 µM; with `Cn1ccnc1`, over 46 µM.
Same read-out and setting: the figure for `Cn1c(=O)c2[nH]c(-c3ccc(S(=O)(=O)O)cc3)nc2n(C)c1=O` is over 46 µM.
Turning to `C#CCn1c(=O)c2c(ncn2C)n(C)c1=O`, the Potency is over 46 µM.
Consider `N=C(N)c1ccc(OCCCCCOc2ccc(C(=N)N)cc2)cc1` (tested in a mixture with another compound), for which the Potency is over 46 µM.
Turning to `CC(=O)N[C@@H](Cc1c[nH]c2ccccc12)C(=O)OCc1cc(C(F)(F)F)cc(C(F)(F)F)c1`, the Potency is over 46 µM.
Still for that read-out and setting: with `C[C@H](O)C(=O)C1=Nc2c(nc(N)[nH]c2=O)NC1` the figure was over 46 µM.
On the same count and under the same terms, the figure for `O=C(N[C@@H](Cc1ccccc1)C(=O)CCl)OCc1ccccc1` is over 46 µM; for `COc1ccc(-c2ccc(N)[n+](CCCC(=O)O)n2)cc1` it is > 46 µM and > 20.6 µM; for `c1ccc(CN2CCC3(CCCc4ccccc43)CC2)cc1` it is over 46 µM.
Same read-out and setting: with `CC(C)(CO)Cc1cc(C(C)(C)C)c(O)c(C(C)(C)C)c1` the figure was over 46 µM.
In the case of `CNC(=O)c1cc2c(cn1)[nH]c1ccccc12`, the Potency was over 46 µM.
On the same count and under the same terms, with `NCCCCN=C(N)N` the figure was over 46 µM; with `C[N+](C)(C)CC=O`, over 46 µM; with `Nc1nc2[nH]c(=O)cnc2c(=O)[nH]1`, over 46 µM.
On to `Oc1ccc(Cn2cc[nH]c2=S)cc1`, for which the Potency is over 46 µM.
